# Reference: PubChem BioAssay
# Calls of active or inactive are those of the source.
# Experiments:
# [1] = target: Albumin (Bos taurus) (UniProt P02769); experiment: bovine serum albumin binders on microarray, profiling panel, artefact control for SMM control protein annotation, biochemical, small-molecule microarray, Alexa647 label, 635/667 nm fluorescence (AID 1118); details: BSA-A647 binding, fluorescence 635 nm, higher = more signal;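 note: score merges 667 nm emission intensity and signal-to-noise per printed compound spot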
# Albumin (Bos taurus), sequence (P02769 whole entry, looked up): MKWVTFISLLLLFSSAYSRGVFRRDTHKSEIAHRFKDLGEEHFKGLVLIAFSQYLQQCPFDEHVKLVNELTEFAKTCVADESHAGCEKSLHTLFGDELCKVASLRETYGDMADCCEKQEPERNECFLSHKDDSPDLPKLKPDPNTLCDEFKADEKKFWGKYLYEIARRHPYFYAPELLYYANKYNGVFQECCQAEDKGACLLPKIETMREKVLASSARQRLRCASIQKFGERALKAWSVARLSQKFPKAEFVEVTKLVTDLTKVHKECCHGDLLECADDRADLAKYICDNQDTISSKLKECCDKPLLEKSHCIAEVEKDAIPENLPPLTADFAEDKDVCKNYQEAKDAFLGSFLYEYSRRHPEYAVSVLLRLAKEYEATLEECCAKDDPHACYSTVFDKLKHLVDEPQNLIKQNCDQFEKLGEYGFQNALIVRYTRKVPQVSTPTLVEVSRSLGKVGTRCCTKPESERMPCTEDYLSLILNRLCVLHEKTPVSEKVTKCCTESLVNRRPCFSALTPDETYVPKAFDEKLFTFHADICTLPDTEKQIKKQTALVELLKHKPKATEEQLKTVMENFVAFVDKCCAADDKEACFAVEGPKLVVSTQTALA
# [2] = small-molecule microarray binders of probe aXIP, primary screen, biochemical, NeuroSMM set, 635/667 nm fluorescence (AID 1119); details: higher = more signal, called active from +8 up or from −8 down;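 note: probe is the protein aXip251-270 applied at 1 µg/mL to compound-printed slides; binding of probe to printed compounds measured as 667 nm fluorescence plus signal to noise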
# [3] = small-molecule binders of probe aNOTCH3, primary screen, biochemical, small-molecule microarray, 635/667 nm fluorescence (AID 1120); details: higher = more signal;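 note: probe is a biotin-tagged antibody raised against NOTCH3 rather than NOTCH3 protein; score merges spot fluorescence near 667 nm with spot signal to noise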
# [4] = small-molecule binders of probe aNOTCH2, primary screen, biochemical, small-molecule microarray, 635/667 nm fluorescence (AID 1121); details: higher = more signal;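 note: score merges feature fluorescence read at 667 nm with its signal to noise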
# [5] = target: Carbonic anhydrase 2 (Homo sapiens) (UniProt P00918); experiment: CAII small-molecule binders, profiling panel, biochemical, small-molecule microarray, Alexa647-labelled CAII (AID 1122); details: CAII-A647 binding fluorescence, higher = more signal
# [6] = COS7 lysate on small-molecule microarray, probe aHis, 635 nm (AID 1123); details: COS7 cell lysate, fluorescence, higher = more signal;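 note: z-score combines 667nm fluorescence intensity with signal-to-noise per printed compound spot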
# [7] = compound binding in COS7 lysate, probe aLAP1, primary screen, cell lysate, small-molecule microarray (AID 1124); details: probe aLAP1, fluorescence, higher = more signal;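 note: lysate comes from COS7 cells expressing LAP1 and is applied at 0.3 µg/mL; score merges spot fluorescence near 667 nm with signal-to-noise over triplicate slides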
# [8] = test system: Sam68 (KHDRBS1); experiment: Sam68 small-molecule binders, primary screen, biochemical, small-molecule microarray, 635 nm fluorescence (AID 1125); details: small-molecule microarray binding, higher = more signal;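 note: score merges 667 nm channel intensity with signal to noise over triplicate slides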
# [9] = test system: Chordin-like protein 2 (CHRDL2); experiment: CHRDL2 small-molecule binders, primary screen, biochemical, small-molecule microarray, 635 nm fluorescence (AID 1126); details: small-molecule microarray binding, fluorescence 635 nm; higher = more signal;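 note: printed compound slides probed with Chrdl2 protein at 4 µg/mL for 1 h at 4 C; score merges 667 nm emission intensity with signal to noise over three replicate slides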
# [10] = target: Concanavalin-A (Canavalia ensiformis) (UniProt P02866); experiment: ConA small-molecule binders, primary screen, artefact control for SMM control protein annotation, biochemical, small-molecule microarray, Alexa647 label, 635 nm (AID 1127); details: ConA-A647 binding fluorescence, higher = more signal;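 note: z combines 667 nm emission intensity with signal-to-noise across three replicate slides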
# Concanavalin-A (Canavalia ensiformis), sequence (P02866 whole entry, looked up): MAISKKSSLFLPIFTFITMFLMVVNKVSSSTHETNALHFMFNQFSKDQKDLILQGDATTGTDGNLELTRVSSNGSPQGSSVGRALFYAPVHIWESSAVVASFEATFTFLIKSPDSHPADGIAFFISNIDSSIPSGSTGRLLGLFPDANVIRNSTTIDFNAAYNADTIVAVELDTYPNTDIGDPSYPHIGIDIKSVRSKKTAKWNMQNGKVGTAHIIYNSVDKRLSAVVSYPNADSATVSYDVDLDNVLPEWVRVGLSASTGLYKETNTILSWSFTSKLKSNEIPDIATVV
# [11] = anti-His antibody binders, primary screen, artefact control for SMM control protein annotation, biochemical, small-molecule microarray, 635 nm fluorescence (AID 1128); details: anti-His Alexa647 antibody binding, higher = more signal;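 note: score merges feature fluorescence with signal-to-noise for each printed compound spot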
# [12] = test system: Human papillomavirus type 1a E7 protein (residues 1-88); experiment: HPV1a E7 small-molecule binders, primary screen, biochemical, small-molecule microarray, residues 1-88, 635 nm (AID 1129); details: small-molecule microarray binding, fluorescence 635 nm; higher = more signal
# [13] = target: Focal adhesion kinase 1 (Homo sapiens) (UniProt Q05397); experiment: small-molecule microarray binders of FAK, primary screen, biochemical, 635/667 nm fluorescence, BSA, DTT (AID 1130); details: PTK2 binding, 635 nm fluorescence, higher = more signal;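 note: composite of spot emission at 667 nm and signal to noise over triplicate slides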
# Focal adhesion kinase 1 (Homo sapiens), sequence (Q05397 whole entry, looked up): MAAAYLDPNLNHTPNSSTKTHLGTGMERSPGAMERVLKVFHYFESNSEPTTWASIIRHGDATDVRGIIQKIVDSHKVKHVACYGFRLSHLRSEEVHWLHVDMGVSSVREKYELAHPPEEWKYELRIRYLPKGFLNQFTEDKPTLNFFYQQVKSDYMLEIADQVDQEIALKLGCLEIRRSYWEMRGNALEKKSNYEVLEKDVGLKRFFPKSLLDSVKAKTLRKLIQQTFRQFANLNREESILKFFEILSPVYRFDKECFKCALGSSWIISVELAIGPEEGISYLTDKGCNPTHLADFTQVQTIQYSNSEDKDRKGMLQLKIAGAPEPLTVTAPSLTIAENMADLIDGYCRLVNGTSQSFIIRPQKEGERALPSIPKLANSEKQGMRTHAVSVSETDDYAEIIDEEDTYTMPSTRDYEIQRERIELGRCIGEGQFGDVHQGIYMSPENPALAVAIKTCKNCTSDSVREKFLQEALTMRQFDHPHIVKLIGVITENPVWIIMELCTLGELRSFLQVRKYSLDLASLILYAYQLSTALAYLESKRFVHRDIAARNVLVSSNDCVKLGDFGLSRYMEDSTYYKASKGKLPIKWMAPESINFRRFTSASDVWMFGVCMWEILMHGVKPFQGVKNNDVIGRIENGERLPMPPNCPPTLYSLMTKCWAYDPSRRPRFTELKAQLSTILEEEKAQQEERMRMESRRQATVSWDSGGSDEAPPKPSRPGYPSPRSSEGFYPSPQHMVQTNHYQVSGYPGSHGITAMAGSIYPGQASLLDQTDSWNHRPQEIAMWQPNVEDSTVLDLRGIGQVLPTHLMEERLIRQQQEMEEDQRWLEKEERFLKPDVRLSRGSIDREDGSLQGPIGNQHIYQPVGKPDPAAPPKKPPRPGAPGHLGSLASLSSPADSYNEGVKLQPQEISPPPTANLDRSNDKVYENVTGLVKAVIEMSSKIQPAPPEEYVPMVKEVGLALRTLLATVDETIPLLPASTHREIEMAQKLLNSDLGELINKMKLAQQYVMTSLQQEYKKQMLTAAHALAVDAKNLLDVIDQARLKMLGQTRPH
# [14] = test system: Fibrinogen (Alexa647-labelled); experiment: fibrinogen binders on compound microarrays, profiling panel, artefact control for SMM control-protein annotation, biochemical, small-molecule microarray, 635/667 nm fluorescence (AID 1131); details: fibrinogen-A647 binding fluorescence, higher = more signal;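 note: z-score merges 667 nm fluorescence with per-spot signal-to-noise over triplicate slides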
# [15] = target: Follistatin (Homo sapiens) (UniProt P19883); experiment: follistatin binders on small-molecule microarrays, primary screen, biochemical, small-molecule microarray, 635/667 nm fluorescence (AID 1132); details: FST binding, 635 nm fluorescence, higher = more signal
# Follistatin (Homo sapiens), sequence (P19883 whole entry, looked up): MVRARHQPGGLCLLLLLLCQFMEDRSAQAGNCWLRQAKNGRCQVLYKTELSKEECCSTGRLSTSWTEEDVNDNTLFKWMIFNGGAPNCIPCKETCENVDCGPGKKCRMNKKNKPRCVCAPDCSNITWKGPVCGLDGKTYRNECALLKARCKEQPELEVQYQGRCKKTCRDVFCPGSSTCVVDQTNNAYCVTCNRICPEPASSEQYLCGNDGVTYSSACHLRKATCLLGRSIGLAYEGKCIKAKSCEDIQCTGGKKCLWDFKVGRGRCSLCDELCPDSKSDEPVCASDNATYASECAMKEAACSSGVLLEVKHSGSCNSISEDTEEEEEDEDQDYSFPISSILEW
# [16] = target: Fibroblast growth factor 2 (Homo sapiens) (UniProt P09038); experiment: FGF2 binders on small-molecule microarrays, primary screen, biochemical, small-molecule microarray, 635/667 nm fluorescence (AID 1133); details: small-molecule microarray binding, FGF2, fluorescence 635/667; higher = more signal
# Fibroblast growth factor 2 (Homo sapiens), sequence (P09038 whole entry, looked up): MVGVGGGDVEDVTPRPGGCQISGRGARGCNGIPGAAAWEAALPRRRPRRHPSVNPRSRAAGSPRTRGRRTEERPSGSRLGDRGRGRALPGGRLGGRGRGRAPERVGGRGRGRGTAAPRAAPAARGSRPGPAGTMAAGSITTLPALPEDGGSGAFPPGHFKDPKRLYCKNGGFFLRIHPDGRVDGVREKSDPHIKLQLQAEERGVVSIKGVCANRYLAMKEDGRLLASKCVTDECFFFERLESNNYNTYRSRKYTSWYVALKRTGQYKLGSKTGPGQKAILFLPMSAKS
# [17] = mitochondrial membrane potential change in A549 cells, profiling panel, cell-based, JC-1 fluorescence, basal, 24 h, 100 nL (AID 1138); details: higher = more signal;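 note: A549 lung adenocarcinoma cells under basal conditions with no added stimulus; test concentration not given here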
# [18] = test system: Lefty1; experiment: Lefty1 binders on small-molecule microarrays, primary screen, biochemical, small-molecule microarray, 635/667 nm fluorescence (AID 1139); details: small-molecule microarray binding, fluorescence 635/667; higher = more signal
# [19] = test system: wheat germ agglutinin (Triticum aestivum), Alexa647-labelled; experiment: wheat germ agglutinin binders on compound microarrays, profiling panel, artefact control for SMM control-protein annotation, biochemical, small-molecule microarray, 635/667 nm fluorescence (AID 1140); details: WGA-A647 binding, 635 nm fluorescence, higher = more signal;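 note: score merges 667 nm feature emission with signal to noise over triplicate slides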
# [20] = target: Luciferin 4-monooxygenase (Photinus pyralis) (UniProt P08659); experiment: firefly luciferase enzyme inhibitors, primary screen, biochemical, luminescence, purified enzyme, 2006 set (AID 1141); details: SteadyGlo luminescence, 30 min, higher = more signal, called active from +8 up or from −8 down;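 note: cell-free assay with purified firefly luciferase at 100 ng per well in PBS; test concentration not given here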
# Luciferin 4-monooxygenase (Photinus pyralis), sequence (P08659 whole entry, looked up): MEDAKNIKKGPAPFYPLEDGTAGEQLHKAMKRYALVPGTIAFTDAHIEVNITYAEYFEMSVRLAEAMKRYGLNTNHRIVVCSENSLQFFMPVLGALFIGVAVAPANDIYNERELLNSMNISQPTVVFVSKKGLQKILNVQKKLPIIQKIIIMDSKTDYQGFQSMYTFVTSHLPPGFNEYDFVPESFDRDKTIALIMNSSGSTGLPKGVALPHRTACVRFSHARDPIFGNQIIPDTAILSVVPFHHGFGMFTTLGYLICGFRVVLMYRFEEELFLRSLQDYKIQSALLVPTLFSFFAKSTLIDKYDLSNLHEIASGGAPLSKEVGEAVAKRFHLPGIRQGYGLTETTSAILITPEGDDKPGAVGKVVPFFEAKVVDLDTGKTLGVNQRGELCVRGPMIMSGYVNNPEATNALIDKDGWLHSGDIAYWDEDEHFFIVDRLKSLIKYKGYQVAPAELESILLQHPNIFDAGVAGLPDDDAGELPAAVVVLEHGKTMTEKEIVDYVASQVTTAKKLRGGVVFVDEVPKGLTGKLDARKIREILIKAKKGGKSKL
Structure (SMILES),composite z-score [1],composite Z-score [2],composite z-score [3],composite z-score [4],composite z-score [5],composite z-score [6],composite z-score [7],composite z-score [8],composite z-score [9],composite z-score [10],composite z-score [11],composite z-score [12],composite z-score [13],composite z-score [14],composite z-score [15],composite z-score [16],z-score [17],composite z-score [18],composite z-score [19],z-score [20]
O=C(CS)NCCCCCCNC(=O)[C@@H]1C[C@@H]2C(=O)NCC(=O)N2[C@@H]1c1cccc(OCCO)c1,-0.607,0.359 (inactive),-0.446,-0.398,0.679,2.91,0.71,0.318,0.26,0.625,3.13,1.23,0.69,-0.993,0.998,1.4,0.609,-0.408,-0.56,-1.02 (inactive)
COCCOC(=O)N1C(=O)[C@@]2(c3cc(C#CCNC(N)=O)ccc31)[C@H](C(=O)Nc1nc3ccccc3s1)[C@H]1C(=O)O[C@H](c3ccccc3)[C@H](c3ccccc3)N1[C@@H]2c1ccc(OCCO)cc1,-0.28,-0.335 (inactive),0.0952,0.0949,0.382,0.481,0.422,1.1,1.34,0.994,-0.187,0.669,0.346,0.901,1.36,1.08,-2.31,0.9,0.677,-2.41 (inactive)
CCC(CC)C(O)C1C=CC2C(=O)NC(=O)C2N1Nc1ccc(Cl)cc1Cl (stereo not given),0.869,0.818 (inactive),0.237,0.0333,0.654,2.18,1.02,0.887,-0.381,1.06,1.66,1.18,0.383,0.952,1.14,-0.0832,-0.00434,0.359,0.788,-0.533 (inactive)
NCCCCCNC(=O)[C@@H]1C[C@@H]2C(=O)N[C@@H](Cc3ccccc3)C(=O)N2[C@@H]1c1ccc(O)cc1,0.507,0.839 (inactive),-0.0716,-0.108,0.231,2.21,-0.304,1.24,-0.129,0.968,1.85,0.958,0.255,0.89,1.28,0.871,0.972,0.865,0.86,-0.365 (inactive)
O=C(NC1CC1)[C@@H]1c2ccccc2C(=O)N(Cc2ccccc2Cl)[C@H]1c1ccc(CO)cc1,-0.243,0.0965 (inactive),0.0765,-0.0411,0.633,2.33,0.108,1.33,0.516,1.02,3.06,0.981,1.06,0.57,1.33,1.32,3.13,0.233,0.447,-1.44 (inactive)
COc1ccc(CCNC(=O)[C@@]2(Sc3ccc(C)cc3)CC(=O)N(C3Cc4ccccc4C3)[C@@H]2c2ccc(CO)cc2I)cc1,-0.101,-0.235 (inactive),0.0425,-0.192,0.729,1.17,-0.286,0.608,-0.235,-1.26,1.13,0.255,0.235,-0.716,-0.816,-0.944,1.43,-1.04,-0.176,-0.704 (inactive)
